Read-out in experiment [1]: NAD(P)H dehydrogenase [quinone] 1 (NQO1), NQO1 (gene 1728)
Nature of the experiment: LTEA_HepaRG_NQO1: Life Technologies and Expression Analysis (LTEA) Assay for NAD(P)H dehydrogenase [quinone] 1 (NQO1) using HepaRG (AID 2283526). The conditions noted are these: mRNA level, 48 h; actives raise or lower the signal. The procedure, abridged:
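qRT-PCR read-out (Fluidigm TaqMan), normalized to three housekeeping genes, after 48 h chemical exposure of HepaRG cells. Concentrations: eight points, top 100 uM, half-log steps, 0.5% DMSO vehicle. Gain or loss of signal fitted relative to DMSO.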

Read-out in experiment [2]: Nuclear factor erythroid 2-related factor 2 (Homo sapiens) (UniProt Q16236)
The experiment in a line: LTEA_HepaRG_NFE2L2: Life Technologies and Expression Analysis (LTEA) Assay for Nuclear factor erythroid 2-related factor 2 (NFE2L2) Transcription Factor using HepaRG (AID 2283527). The conditions noted are these: mRNA level, 48 h; actives raise or lower the signal. The procedure, abridged:
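Human liver HepaRG line treated in duplicate for 48 h with an eight-point series topping at 100 uM. Gene expression of NFE2L2 by qRT-PCR, bidirectionally fitted against the vehicle control.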

Read-out in experiment [3]: succinate dehydrogenase complex iron sulfur subunit B (SDHB), SDHB (gene 6390)
The experiment in a line: LTEA_HepaRG_SDHB: Life Technologies and Expression Analysis (LTEA) Assay for succinate dehydrogenase complex iron sulfur subunit B (SDHB) using HepaRG (AID 2283528). The conditions noted are these: mRNA level, 48 h; actives raise or lower the signal. The procedure, abridged: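 SDHB transcript level read by TaqMan qRT-PCR, housekeeping-normalised (ACTB, GAPDH, POLR2A), after 48 h chemical treatment of plated HepaRG cells; eight concentrations top 100 uM, half-log steps, 0.5% DMSO, duplicates; fitted both directions against DMSO.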

Read-out in experiment [4]: Signal transducer and activator of transcription 3 (Homo sapiens) (UniProt P40763)
Nature of the experiment: LTEA_HepaRG_STAT3: Life Technologies and Expression Analysis (LTEA) Assay for Signal transducer and activator of transcription (STAT3) using HepaRG (AID 2283529). The conditions noted are these: mRNA level, 48 h; actives raise or lower the signal. The method in brief: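 In this transcriptional endpoint, HepaRG cultures receive test chemicals at up to 100 uM for 48 h, tested in duplicate. STAT3 mRNA is normalized to ACTB, GAPDH and POLR2A.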

Read-out in experiment [5]: solute carrier (SLCO1B1), SLCO1B1 (gene 10599)
Nature of the experiment: LTEA_HepaRG_SLCO1B1: Life Technologies and Expression Analysis (LTEA) Assay for solute carrier (SLCO1B1) using HepaRG (AID 2283530). As to conditions: mRNA level, 48 h; actives raise or lower the signal. The procedure, abridged:
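SLCO1B1 transcript read by qRT-PCR (Fluidigm arrays), normalized to three housekeeping genes, after 48 h chemical exposure of HepaRG cells; bidirectional concentration-response fitting versus 0.5% DMSO baseline. Eight-point half-log series, maximum 100 uM.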

Read-out in experiment [6]: sulfotransferase 2A1 (SULT2A1), SULT2A1 (gene 6822)
The experiment in a line: LTEA_HepaRG_SULT2A1: Life Technologies and Expression Analysis (LTEA) Assay for sulfotransferase 2A1 (SULT2A1) using HepaRG (AID 2283531). As to conditions: mRNA level, 48 h; actives raise or lower the signal. The procedure, abridged: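 HepaRG, 48 h chemical exposure, 8-pt half-log curve from 100 uM in 0.5% DMSO, duplicates. Readout: TaqMan qRT-PCR of SULT2A1 mRNA, housekeeping-normalized. Bidirectional fit vs DMSO baseline.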

Read-out in experiment [7]: Transforming Growth Factor (TGFA), TGFA (gene 7039)
Nature of the experiment: LTEA_HepaRG_TGFA: Life Technologies and Expression Analysis (LTEA) Assay for Transforming Growth Factor (TGFA) using HepaRG (AID 2283532). The conditions noted are these: mRNA level, 48 h; actives raise or lower the signal. The method in brief:
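Gene expression of TGFA was quantified by qRT-PCR after human HepaRG cells were treated for 48 h with test chemicals (eight concentrations, highest 100 uM, 0.5% DMSO). Activity in either direction was fitted relative to DMSO.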

Read-out in experiment [8]: Transforming Growth Factor (TGFB1), TGFB1 (gene 7040)
Nature of the experiment: LTEA_HepaRG_TGFB1: Life Technologies and Expression Analysis (LTEA) Assay for Transforming Growth Factor (TGFB1) Transporter using HepaRG (AID 2283533). As to conditions: mRNA level, 48 h; actives raise or lower the signal. The method in brief:
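qRT-PCR readout of TGFB1 transcript in HepaRG lysates, normalized to three housekeeping genes; gain or loss of signal fitted relative to 0.5% DMSO vehicle. Exposure: 48 h, 8-point curve from 100 uM, duplicate wells.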

Read-out in another experiment: TIMP1, TIMP1 (gene 7076)
The experiment in a line: LTEA_HepaRG_TIMP1: Life Technologies and Expression Analysis (LTEA) Assay for TIMP1 using HepaRG (AID 2283534). The conditions noted are these: mRNA level, 48 h; actives raise or lower the signal. The method in brief:
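HepaRG, 48 h exposure, 8-pt half-log series from 100 uM in 0.5% DMSO, duplicates; TIMP1 transcript by Fluidigm qRT-PCR, housekeeping-normalized; bidirectional curve fit vs DMSO baseline.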

Read-out in experiment [9]: Tumor necrosis factor receptor 1 (TNFRSF1A), TNFRSF1A (gene 7132)
The experiment in a line: LTEA_HepaRG_TNFRSF1A: Life Technologies and Expression Analysis (LTEA) Assay for Tumor necrosis factor receptor 1 (TNFRSF1A) using HepaRG (AID 2283535). The conditions noted are these: mRNA level, 48 h; actives raise or lower the signal. The procedure, abridged:
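HepaRG, 48 h plating then 48 h chemical exposure, serum-free induction media; 8-pt CRC from 100 uM, half-log, 0.5% DMSO vehicle, duplicates. Readout: TaqMan qRT-PCR (Fluidigm), housekeeping-gene normalized; bidirectional fit vs DMSO.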

Read-out in experiment [10]: Thyroid Hormone Responsive (THRSP), THRSP (gene 7069)
Nature of the experiment: LTEA_HepaRG_THRSP: Life Technologies and Expression Analysis (LTEA) Assay for Thyroid Hormone Responsive (THRSP) using HepaRG (AID 2283536). The conditions noted are these: mRNA level, 48 h; actives raise or lower the signal. The method in brief:
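Cell model: human HepaRG, approx. 100,000 cells/well, 0.5% DMSO vehicle. Exposure lasts 48 h; phenobarbital 1 mM serves as induction positive control. Gene expression is measured by qRT-PCR against three endogenous control genes.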

Read-out in experiment [11]: Cellular tumor antigen p53 (Homo sapiens) (UniProt P04637)
The experiment in a line: LTEA_HepaRG_TP53: Life Technologies and Expression Analysis (LTEA) Assay for Tumor Protein P53 (TP53) using HepaRG (AID 2283537). The conditions noted are these: mRNA level, 48 h; actives raise or lower the signal. The procedure, abridged: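 TP53 transcript measured by qRT-PCR, normalized to three housekeeping genes, after 48 h treatment of human HepaRG cultures with chemicals from 100 uM downward in half-log steps (0.5% DMSO vehicle, serum-free induction medium). Up- or down-regulation fitted against DMSO.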

Read-out in experiment [12]: UDP glucuronosyltransferase (UGT1A1), UGT1A1 (gene 54658)
The experiment in a line: LTEA_HepaRG_UGT1A1: Life Technologies and Expression Analysis (LTEA) Assay for UDP glucuronosyltransferase (UGT1A1) using HepaRG (AID 2283538). The conditions noted are these: mRNA level, 48 h; actives raise or lower the signal. The method in brief: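 HepaRG, 48 h chemical exposure (top 100 uM, half-log 8-pt, 0.5% DMSO vehicle), duplicate wells; qRT-PCR (TaqMan, Fluidigm array) for UGT1A1 mRNA, housekeeping-normalized; bidirectional curve fit vs DMSO baseline.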

Read-out in experiment [13]: UDP glucuronosyltransferase (UGT1A6), UGT1A6 (gene 54578)
The experiment in a line: LTEA_HepaRG_UGT1A6: Life Technologies and Expression Analysis (LTEA) Assay for UDP glucuronosyltransferase (UGT1A6) using HepaRG (AID 2283539). As to conditions: mRNA level, 48 h; actives raise or lower the signal. The method in brief:
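qRT-PCR readout of UGT1A6 mRNA (normalized to ACTB/GAPDH/POLR2A) in differentiated HepaRG cells after 48 h chemical exposure; 8 concentrations, top 100 uM, half-log steps, 0.5% DMSO. Bidirectional curve fit relative to DMSO baseline.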

Read-out in experiment [14]: X-box binding protein 1 (XBP1), XBP1 (gene 7494)
Nature of the experiment: LTEA_HepaRG_XBP1: Life Technologies and Expression Analysis (LTEA) Assay for X-box binding protein 1 (XBP1) using HepaRG (AID 2283540). As to conditions: mRNA level, 48 h; actives raise or lower the signal. The method in brief: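 HepaRG, 48 h exposure, 8-pt half-log CRC top 100 uM, 0.5% DMSO vehicle, duplicates. Readout: TaqMan qRT-PCR of XBP1 mRNA, housekeeping-normalised (ACTB/GAPDH/POLR2A); bidirectional fit vs DMSO baseline.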

A short description of experiment [15]: LTEA_HepaRG_LDH_cytotoxicity: Cytotoxicity Assessment in the Life Technologies and Expression Analysis (LTEA) Assay (AID 2283563; active means hit-call score of the fitted dose curve at least 0.9, where 1 is the maximum;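 on AC50: LDH activity released into spent culture medium as a marker of cell death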). The method in brief: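 HepaRG (human liver line), 48 h exposure, 8-pt half-log series from 100 uM, 0.5% DMSO vehicle, duplicates. Read-out: LDH in spent medium. Positive-direction fit vs DMSO baseline.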
Experiment [16] has as its target Cellular tumor antigen p53 (Homo sapiens) (UniProt P04637). Nature of the experiment: TOX21_p53_BLA_p2_ratio: Tox21 HCT-116 p53 Agonism Beta-lactamase Assay, Ratio, Phase 2 (AID 2283592; active means hit-call score of the fitted dose curve at least 0.9, where 1 is the maximum). The method in brief:
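Readout: blue/green (460/530 nm) FRET emission ratio after 2 h CCF4-AM loading at room temperature, excitation 405 nm. HCT116 p53 bla cells, 16 h compound exposure at 37C, 5% CO2; agonist direction fitted against DMSO baseline.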

Experiment [17] is described as follows: ATG_XTT_Cytotoxicity: Cytotoxicity Assessment in the Attagene TRANS-FACTORIAL HepG2 Assay (AID 2283584; active means hit-call score of the fitted dose curve at least 0.9, where 1 is the maximum). The procedure, abridged: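 XTT readout of cell number in transfected HepG2 cells, 24 h post-dosing; DMSO serves as negative control and baseline, with activity taken as loss of viability signal.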
A short description of experiment [18]: TOX21_p53_BLA_p2_viability: Viability Assessment in the Tox21 HCT-116 p53 Agonism Beta-lactamase Assay, Phase 2 (AID 2283591; active means hit-call score of the fitted dose curve at least 0.9, where 1 is the maximum;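 further: actives lower the ATP signal meaning cytotoxicity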). The method in brief: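 HCT-116 p53-bla cells (4000/well) rested 5 h at 37C, then received compounds in DMSO (217-fold dilution) for 16 h at 37C, 5% CO2. After the CCF4 read, CellTiter-Glo was added; ATP luminescence was read after 30 min at room temperature.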

Experiment [19] can be described thus: TOX21_p53_BLA_p3_viability: Viability Assessment in the Tox21 HCT-116 p53 Agonism Beta-lactamase Assay, Phase 3 (AID 2283593; active means hit-call score of the fitted dose curve at least 0.9, where 1 is the maximum;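 further: cells exposed to compound for 16 h before reading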). The method in brief:
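HCT-116 cells (4000/well) rested 5 h at 37C, then got DMSO compounds by pin tool (217-fold dilution) for 16 h at 37C, 5% CO2. After the bla read, CellTiter-Glo was added and luminescence read at 30 min, room temperature.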

SMILES strings stand for the structures. Records with an inconclusive call do not appear. The source made the active and inactive calls. How the source made its calls, unless noted: active means hit-call score of the fitted dose curve at least 0.9, where 1 is the maximum; inactive means score below 0.9.

Sequence of Cellular tumor antigen p53 (Homo sapiens) (P04637 whole entry, looked up): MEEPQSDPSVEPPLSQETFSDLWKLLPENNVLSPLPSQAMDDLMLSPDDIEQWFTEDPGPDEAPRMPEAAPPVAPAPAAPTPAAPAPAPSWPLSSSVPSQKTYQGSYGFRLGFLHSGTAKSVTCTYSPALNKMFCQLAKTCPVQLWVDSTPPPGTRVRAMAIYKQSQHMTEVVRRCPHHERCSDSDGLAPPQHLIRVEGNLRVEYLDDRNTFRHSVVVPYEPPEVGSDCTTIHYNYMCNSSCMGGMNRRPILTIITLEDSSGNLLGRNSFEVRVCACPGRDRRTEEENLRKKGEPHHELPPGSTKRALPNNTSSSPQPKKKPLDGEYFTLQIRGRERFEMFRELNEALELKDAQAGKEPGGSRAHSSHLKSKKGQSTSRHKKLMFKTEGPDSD
Sequence of Signal transducer and activator of transcription 3 (Homo sapiens) (P40763 whole entry, looked up): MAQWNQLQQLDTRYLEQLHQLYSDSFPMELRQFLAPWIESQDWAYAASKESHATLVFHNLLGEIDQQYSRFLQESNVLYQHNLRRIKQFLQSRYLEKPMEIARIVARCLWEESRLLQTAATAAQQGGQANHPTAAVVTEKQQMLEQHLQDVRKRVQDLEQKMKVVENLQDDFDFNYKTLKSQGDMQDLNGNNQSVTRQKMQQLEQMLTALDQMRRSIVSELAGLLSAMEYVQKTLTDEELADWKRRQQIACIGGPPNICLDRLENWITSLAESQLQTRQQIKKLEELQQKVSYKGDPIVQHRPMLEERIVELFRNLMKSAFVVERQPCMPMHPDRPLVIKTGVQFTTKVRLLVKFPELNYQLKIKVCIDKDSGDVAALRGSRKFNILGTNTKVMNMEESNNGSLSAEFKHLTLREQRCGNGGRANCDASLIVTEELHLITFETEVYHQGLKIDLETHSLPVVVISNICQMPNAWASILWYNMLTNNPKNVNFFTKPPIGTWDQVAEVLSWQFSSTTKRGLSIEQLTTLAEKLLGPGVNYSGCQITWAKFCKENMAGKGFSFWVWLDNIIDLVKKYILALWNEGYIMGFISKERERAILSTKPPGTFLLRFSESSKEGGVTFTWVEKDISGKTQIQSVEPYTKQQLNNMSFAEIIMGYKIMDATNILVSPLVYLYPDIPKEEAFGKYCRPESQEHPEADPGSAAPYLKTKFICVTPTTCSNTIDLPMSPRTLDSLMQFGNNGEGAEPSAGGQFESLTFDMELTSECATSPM
Sequence of Nuclear factor erythroid 2-related factor 2 (Homo sapiens) (Q16236 whole entry, looked up): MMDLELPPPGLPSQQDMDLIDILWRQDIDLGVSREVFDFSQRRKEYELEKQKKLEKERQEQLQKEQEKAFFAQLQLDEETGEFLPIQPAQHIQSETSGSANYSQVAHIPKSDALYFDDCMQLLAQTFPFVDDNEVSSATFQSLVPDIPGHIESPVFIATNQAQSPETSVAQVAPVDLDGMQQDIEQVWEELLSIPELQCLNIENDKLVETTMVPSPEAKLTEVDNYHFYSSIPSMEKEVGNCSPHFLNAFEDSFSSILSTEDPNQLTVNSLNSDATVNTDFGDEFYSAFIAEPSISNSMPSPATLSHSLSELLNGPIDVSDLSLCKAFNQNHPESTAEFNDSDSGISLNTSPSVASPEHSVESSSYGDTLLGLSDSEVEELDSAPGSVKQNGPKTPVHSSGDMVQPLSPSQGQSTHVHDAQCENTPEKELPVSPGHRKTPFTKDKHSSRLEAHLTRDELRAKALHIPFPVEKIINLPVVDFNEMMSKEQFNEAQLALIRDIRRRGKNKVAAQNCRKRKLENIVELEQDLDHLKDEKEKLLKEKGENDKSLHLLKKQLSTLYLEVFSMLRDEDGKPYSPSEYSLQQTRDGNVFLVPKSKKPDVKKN

On to `CCOP(=S)(Oc1cnc(C(C)(C)C)nc1)OC(C)C` (stereo unspecified), for which the result in experiment [1], in experiment [2], in experiment [3], in experiment [4], in [5] and in experiment [6] was inactive. Further, the outcome was “inactive” in [7]; “inactive” in experiment [8]; “inactive” in the experiment with TIMP1, TIMP1 (gene 7076); “inactive” in [9]; “inactive” in [11]; “inactive” in [12]. For the same molecule, the outcome in experiment [13], in [15] and in experiment [16] was inactive. In addition, the AC50 (in general, the concentration at which the activity in the assay is half-maximal) in experiment [10] was 68.5 µM (active); in experiment [14], 50 µM (active).

`CCc1cccc(C)c1N(C(=O)CCl)C(C)COC` (stereo unspecified): the molecule was classed as inactive in experiment [1], in [2], in [3], in [4], in experiment [5] and in experiment [6]. Besides, the outcome in experiment [7] is “inactive”; in experiment [8], “inactive”; in the experiment with TIMP1, TIMP1 (gene 7076) it was “inactive”; in experiment [9], “inactive”; in [10], “inactive”; in [11], “inactive”. For the same molecule, the molecule was called inactive in experiment [13], in experiment [14], in experiment [15], in [17], in [18] and in experiment [16]. Moreover, the call in [19] was inactive. In addition, the AC50 in [12] was 20.5 µM (active).

As for `CC[C@H](C)[C@H]1O[C@]2(C=C[C@@H]1C)C[C@@H]1C[C@@H](C/C=C(\C)[C@@H](O[C@H]3C[C@H](OC)[C@@H](O[C@H]4C[C@H](OC)[C@@H](NC)[C@H](C)O4)[C@H](C)O3)[C@@H](C)/C=C/C=C3\CO[C@@H]4[C@H](O)C(C)=C[C@@H](C(=O)O1)[C@]34O)O2`, the AC50 in [1] was 31.7 µM (active); in experiment [4], 11.9 µM (active); in [5], 19.9 µM (active); in experiment [6], 26.3 µM (active); in experiment [9] it was 12 µM (active); in experiment [11] it was 86.7 µM (active). Also, the half-maximal activity concentration (AC50) in experiment [12] was 12.7 µM (active); in [13], 12.5 µM (active); in experiment [14] it was 12.8 µM (active); in [15] it was 18.2 µM (active); in [18], 13.5 µM (active); in [16] it was 59.1 µM (active). In addition, the half-maximal activity concentration (AC50) in experiment [19] was 14.4 µM (active). Further, the outcome in experiment [2] is “inactive”; in experiment [3], “inactive”; in experiment [7] it was “inactive”; in experiment [8], “inactive”; with TIMP1, TIMP1 (gene 7076), “inactive”; in experiment [10] it was “inactive”.
